The values below come from PubChem BioAssay (EPA / NIEHS).

Results filed as inconclusive are left out. Active and inactive are the calls of the source. How the source made its calls, unless noted: active means hit-call score of the fitted dose curve at least 0.9, where 1 is the maximum; inactive means score below 0.9.

The nature of test [1]: ACEA_ER_80hr: ACEA Biosciences xCELLigence Real-Time Cell Analysis on Estrogen Receptor Agonism for Proliferation (AID 2282667; active means hit-call score of the fitted dose curve at least 0.9, where 1 is the maximum). The note with it: T47D proliferation, impedance (xCELLigence), 80 h. The method, boiled down:
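Real-time electrical impedance tracked growth of the human breast line T47D, with the 80 h post-dosing value used. Dosing spanned eight 1:4 steps down from a 100 uM final top concentration, run in duplicate.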

Test [2] can be described thus: ATG_CRE_CIS: Attagene CIS-FACTORIAL HepG2 Assay for human cAMP Responsive Element (CRE) binding protein 3 (AID 2282926). Particulars: HepG2 CRE cis-reporter, Attagene multiplexed mRNA; actives raise or lower the signal. The method, boiled down:
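Assay format: transient reporter transfection of HepG2, 24 h treatment, total RNA isolation with DNase I step. Reporter abundance read by fluorescence after PCR and capillary separation; DMSO-normalised gain or loss fitting.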

Test [3] has as its target CCAAT/enhancer-binding protein beta (Homo sapiens) (UniProt P17676). In words: ATG_C_EBP_CIS: Attagene CIS-FACTORIAL HepG2 Assay for human CCAAT/Enhancer Binding Protein (C/EBP) beta (AID 2282927). The note with it: HepG2 Attagene cis-factorial transcription factor reporter; actives raise or lower the signal. The method, boiled down: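 HepG2, transient MRTU transfection, 24 h treatment. RT-PCR plus CE fluorescence; DMSO negative control, bidirectional fit.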

A short description of test [4]: ATG_CMV_CIS: Attagene CIS-FACTORIAL HepG2 Assay for human CMV (Internal Marker) (AID 2282928).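 Further: endpoint acts as a background internal control marker rather than a target.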 Particulars: HepG2 CMV promoter reporter, transcription factor profiling; actives raise or lower the signal. The method, boiled down:
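Reporter transcripts from transfected HepG2 cells are isolated after 24 h of chemical dosing, reverse-transcribed and amplified. Fragments labeled with 6-FAM are cut with HpaI and quantified by capillary electrophoresis; DMSO defines baseline.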

Test [5] is described as follows: ATG_DR4_LXR_CIS: Attagene CIS-FACTORIAL HepG2 Assay for human Liver X Receptor (LXR), DR4 submotif (AID 2282929). The note with it: HepG2 Attagene DR4 cis-reporter, mRNA transcription; actives raise or lower the signal. The method, boiled down:
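Fluorescence intensity of labelled reporter cDNA fragments, separated by capillary electrophoresis, gives the signal. HepG2 cells bearing cis-regulated reporter constructs were treated 24 h; activity fitted bidirectionally relative to DMSO negative control.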

In test [6] the target is Aryl hydrocarbon receptor (Homo sapiens) (UniProt P35869). Briefly: ATG_Ahr_CIS: Attagene CIS-FACTORIAL HepG2 Assay for human Aryl Hydrocarbon Receptor (Ahr) (AID 2282930). Particulars: HepG2 AhR cis-factorial reporter transcription; actives raise or lower the signal. The method, boiled down: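 Endogenous factor activity is tracked through cis-promoter reporter units transfected into HepG2 cells. Transcript levels at 24 h are read by fluorescent RT-PCR and capillary electrophoresis, with activity in either direction scored relative to DMSO.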
Sequence of Aryl hydrocarbon receptor (Homo sapiens) (P35869 whole entry, looked up): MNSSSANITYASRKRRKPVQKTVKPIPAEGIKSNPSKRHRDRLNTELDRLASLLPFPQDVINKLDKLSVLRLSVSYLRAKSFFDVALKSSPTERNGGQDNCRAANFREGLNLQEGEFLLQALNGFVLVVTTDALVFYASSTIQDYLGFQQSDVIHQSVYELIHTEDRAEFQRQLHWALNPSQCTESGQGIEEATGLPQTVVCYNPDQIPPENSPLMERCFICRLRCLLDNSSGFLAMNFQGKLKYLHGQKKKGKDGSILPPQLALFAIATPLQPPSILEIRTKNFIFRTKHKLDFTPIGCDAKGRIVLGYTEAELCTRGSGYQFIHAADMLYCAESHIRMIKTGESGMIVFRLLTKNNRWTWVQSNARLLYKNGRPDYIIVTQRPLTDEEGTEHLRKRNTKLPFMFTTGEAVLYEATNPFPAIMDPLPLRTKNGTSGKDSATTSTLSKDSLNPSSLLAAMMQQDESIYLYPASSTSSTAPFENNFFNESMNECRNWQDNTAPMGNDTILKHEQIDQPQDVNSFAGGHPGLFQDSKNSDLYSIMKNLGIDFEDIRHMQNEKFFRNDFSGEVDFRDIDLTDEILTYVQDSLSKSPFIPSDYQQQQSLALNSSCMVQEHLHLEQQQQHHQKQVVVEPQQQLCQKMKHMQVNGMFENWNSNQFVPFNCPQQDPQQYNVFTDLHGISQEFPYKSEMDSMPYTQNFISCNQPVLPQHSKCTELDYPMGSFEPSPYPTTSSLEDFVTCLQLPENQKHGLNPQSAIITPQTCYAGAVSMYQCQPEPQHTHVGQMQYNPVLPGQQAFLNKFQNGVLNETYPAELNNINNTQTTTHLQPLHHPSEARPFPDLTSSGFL

Test [7] is described as follows: ATG_AP_1_CIS: Attagene CIS-FACTORIAL HepG2 Assay for human Activator Protein 1 (AP-1) (AID 2282931). The note with it: HepG2 Attagene cis-factorial AP-1 reporter mRNA; actives raise or lower the signal. The method, boiled down: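 Multiplexed HepG2 reporter assay, 24 h dosing. mRNA induction detected by RT-PCR plus capillary electrophoresis. Activity fitted in both directions against DMSO.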

A short description of test [8]: ATG_AP_2_CIS: Attagene CIS-FACTORIAL HepG2 Assay for human Activator Protein 2 (AP-2) (AID 2282932). Particulars: HepG2 AP-2 cis-reporter, Attagene transcription factor profiling; actives raise or lower the signal. The method, boiled down: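 Read-out: fluorescent reporter mRNA via RT-PCR and capillary electrophoresis, 24 h post-dose in transiently transfected HepG2. Endogenous factors drive cis-promoter reporters; gain or loss of signal fitted bidirectionally against DMSO.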

The nature of test [9]: ATG_BRE_CIS: Attagene CIS-FACTORIAL HepG2 Assay for human Bone Morphogenetic Protein (BMP) Response Element (BRE) (AID 2282933). Particulars: HepG2 BMP response element reporter, Attagene transcription factor profiling; actives raise or lower the signal. The method, boiled down:
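Endogenous transcription factor activity at a BMP response element was monitored in transfected HepG2 cells 24 h after dosing. Fluorescent RT-PCR products were resolved by capillary electrophoresis, and activity was fitted in both directions versus DMSO.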

In test [10] the target is Retinoic acid receptor alpha (Homo sapiens) (UniProt P10276). Briefly: ATG_DR5_RAR_CIS: Attagene CIS-FACTORIAL HepG2 Assay for human Retinoic Acid Receptor Alpha (RARE), DR5 submotif (AID 2282934). The note with it: HepG2 Attagene cis-factorial RARE DR5 reporter, mRNA; actives raise or lower the signal. The method, boiled down:
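After 24 h of chemical exposure, transiently transfected HepG2 cells were lysed for total RNA; the DR5-regulated reporter transcript was quantified via RT-PCR and capillary electrophoresis, with activity fitted bidirectionally against DMSO.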

In test [11] the target is Transcription factor E2F1 (Homo sapiens) (UniProt Q01094). In words: ATG_E2F_CIS: Attagene CIS-FACTORIAL HepG2 Assay for human E2F Transcription Factor 1 (AID 2282935). The note with it: HepG2 Attagene cis-reporter, E2F reporter RNA transcripts; actives raise or lower the signal. The method, boiled down:
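Transient MRTU transfection of HepG2; 24 h compound exposure; RNA → oligo(dT) RT → PCR → FAM label → HpaI cut → CE fluorescence. Gain/loss of signal fit against DMSO.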

Test [12] in a line: ATG_E_Box_CIS: Attagene CIS-FACTORIAL HepG2 Assay for human Enhancer Box (E-box) (AID 2282936). Particulars: HepG2 E-box cis-reporter transcription, actives raise or lower the signal. The method, boiled down:
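Transiently transfected HepG2, endogenous TF-driven reporters, 24 h dosing. Readout: RT-PCR plus capillary electrophoresis of fluorescent reporter fragments. Gain or loss of signal fitted bidirectionally against DMSO baseline.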

A short description of test [13]: ATG_M_61_CIS: Attagene CIS-FACTORIAL HepG2 Assay for M61 Transcription Factor (Internal Marker) (AID 2282937). Particulars: HepG2 Attagene CIS-FACTORIAL M61 internal marker reporter; actives raise or lower the signal. The method, boiled down:
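Endogenous transcription factor activity in HepG2 is read through transiently transfected cis-element reporter units. After 24 h dosing, RNA undergoes reverse transcription, PCR and primer extension with 6-FAM before capillary electrophoresis; DMSO-referenced bidirectional fit.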

Test [14] is described as follows: ATG_EGR_CIS: Attagene CIS-FACTORIAL HepG2 Assay for human Early Growth Response 1 (EGR1) (AID 2282938). Particulars: HepG2 Attagene CIS-FACTORIAL EGR reporter mRNA; actives raise or lower the signal. The method, boiled down:
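Activity is taken as induction or loss of reporter mRNA versus DMSO, fitted bidirectionally. Transcripts from cis-regulated reporter units in transiently transfected HepG2 were measured after 24 h by RT-PCR with capillary electrophoresis.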

Test [15] in a line: ATG_M_19_CIS: Attagene CIS-FACTORIAL HepG2 Assay for M19 Transcription Factor (Internal Marker) (AID 2282939). Particulars: HepG2 Attagene CIS-FACTORIAL M19 internal marker reporter; actives raise or lower the signal. The method, boiled down: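 Background-control endpoint from a multiplexed HepG2 reporter panel. Cells carrying cis-regulated reporter constructs are treated 24 h, then reporter transcripts are amplified, fluorescently labelled and sized by capillary electrophoresis. DMSO defines baseline.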

The nature of test [16]: ATG_ERE_CIS: Attagene CIS-FACTORIAL HepG2 Assay for Estrogen Response Element (ERE) (AID 2282940). The note with it: HepG2 ERE cis-reporter, Attagene RNA transcript; actives raise or lower the signal. The method, boiled down:
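Cells used were human hepatoma HepG2, transfected with multiple reporter transcription units under cis-regulatory promoters. Reporter mRNA, read 24 h post-dosing via fluorescent RT-PCR products on capillary electrophoresis, was fitted bidirectionally relative to DMSO.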

Test [17] can be described thus: ATG_Ets_CIS: Attagene CIS-FACTORIAL HepG2 Assay for human Erythroblast Transformation Specific (ETS) (AID 2282941). Particulars: HepG2 ETS cis-reporter transcription, actives raise or lower the signal. The method, boiled down: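 Bidirectional fit versus DMSO of reporter mRNA signal, detected by RT-PCR and capillary electrophoresis in HepG2 cells transiently transfected with cis-element reporters and dosed 24 h.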

The target of test [18] is Hepatocyte nuclear factor 3-beta (Homo sapiens) (UniProt Q9Y261). Briefly: ATG_FoxA2_CIS: Attagene CIS-FACTORIAL HepG2 Assay for human Forkhead box A2 (FOXA2) (AID 2282942). The note with it: HepG2 cis-reporter transcription factor activity, 24 h; actives raise or lower the signal. The method, boiled down: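 Reporter transcript induction is measured by fluorescence after capillary electrophoresis of RT-PCR products from HepG2 cells exposed 24 h. Cis-regulated reporter units report endogenous factor activity; curves fitted both directions against DMSO.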
Sequence of Hepatocyte nuclear factor 3-beta (Homo sapiens) (Q9Y261 whole entry, looked up): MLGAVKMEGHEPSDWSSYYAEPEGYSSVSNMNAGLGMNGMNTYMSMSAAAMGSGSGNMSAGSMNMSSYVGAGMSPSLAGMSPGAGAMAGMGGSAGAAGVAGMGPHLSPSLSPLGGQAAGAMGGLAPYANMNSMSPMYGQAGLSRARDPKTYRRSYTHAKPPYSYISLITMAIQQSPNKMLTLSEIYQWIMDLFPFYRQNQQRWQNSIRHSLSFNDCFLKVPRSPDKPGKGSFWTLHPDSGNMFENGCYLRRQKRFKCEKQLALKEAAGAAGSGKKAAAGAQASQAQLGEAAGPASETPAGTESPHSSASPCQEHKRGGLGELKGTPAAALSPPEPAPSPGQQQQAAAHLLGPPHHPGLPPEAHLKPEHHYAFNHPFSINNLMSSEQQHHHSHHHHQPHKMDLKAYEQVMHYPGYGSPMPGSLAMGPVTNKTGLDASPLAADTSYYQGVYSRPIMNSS

Test [19] is described as follows: ATG_FoxO_CIS: Attagene CIS-FACTORIAL HepG2 Assay for human Forkhead box O (FoxO) (AID 2282943). Particulars: HepG2 Attagene cis-reporter, FoxO element, mRNA; actives raise or lower the signal. The method, boiled down:
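Transfected HepG2 reporter cells exposed to test chemical for 24 h; reporter RNA measured by reverse transcription, PCR and fluorescent capillary electrophoresis; curves fitted for increases and decreases against DMSO.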

Test [20] can be described thus: ATG_GATA_CIS: Attagene CIS-FACTORIAL HepG2 Assay for human GATA Binding Protein (AID 2282944). Particulars: HepG2 GATA cis-element reporter, Attagene multiplex mRNA; actives raise or lower the signal. The method, boiled down:
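Endogenous transcription factor activity was captured through cis-promoter-driven reporters in transfected HepG2 cells. After 24 h exposure, reporter transcripts were quantified by RT-PCR with fluorescent capillary electrophoresis, and responses fitted both directions against DMSO.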

Sequence of Retinoic acid receptor alpha (Homo sapiens) (P10276 whole entry, looked up): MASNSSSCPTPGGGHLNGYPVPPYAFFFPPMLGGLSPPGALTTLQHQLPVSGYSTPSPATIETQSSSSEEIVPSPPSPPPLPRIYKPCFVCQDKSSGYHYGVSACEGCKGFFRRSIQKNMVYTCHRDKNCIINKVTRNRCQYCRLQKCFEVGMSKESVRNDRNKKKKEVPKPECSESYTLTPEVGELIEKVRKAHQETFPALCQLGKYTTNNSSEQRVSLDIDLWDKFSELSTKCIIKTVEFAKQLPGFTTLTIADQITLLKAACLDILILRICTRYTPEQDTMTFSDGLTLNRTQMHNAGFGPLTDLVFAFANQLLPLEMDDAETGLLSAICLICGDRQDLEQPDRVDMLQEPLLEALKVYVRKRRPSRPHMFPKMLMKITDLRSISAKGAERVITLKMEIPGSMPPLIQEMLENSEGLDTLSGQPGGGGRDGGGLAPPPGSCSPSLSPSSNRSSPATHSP
Sequence of Transcription factor E2F1 (Homo sapiens) (Q01094 whole entry, looked up): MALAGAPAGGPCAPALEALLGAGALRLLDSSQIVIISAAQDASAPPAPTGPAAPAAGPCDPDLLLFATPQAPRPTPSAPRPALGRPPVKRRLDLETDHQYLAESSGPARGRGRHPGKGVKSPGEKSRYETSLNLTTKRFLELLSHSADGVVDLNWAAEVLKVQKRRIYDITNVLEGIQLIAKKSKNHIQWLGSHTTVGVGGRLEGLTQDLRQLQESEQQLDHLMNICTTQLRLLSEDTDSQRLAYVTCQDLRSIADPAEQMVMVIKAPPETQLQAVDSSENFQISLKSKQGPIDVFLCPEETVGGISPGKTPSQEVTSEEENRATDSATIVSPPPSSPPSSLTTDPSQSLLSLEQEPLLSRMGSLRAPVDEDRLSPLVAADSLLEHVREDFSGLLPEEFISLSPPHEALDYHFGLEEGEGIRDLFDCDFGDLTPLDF
Sequence of CCAAT/enhancer-binding protein beta (Homo sapiens) (P17676 whole entry, looked up): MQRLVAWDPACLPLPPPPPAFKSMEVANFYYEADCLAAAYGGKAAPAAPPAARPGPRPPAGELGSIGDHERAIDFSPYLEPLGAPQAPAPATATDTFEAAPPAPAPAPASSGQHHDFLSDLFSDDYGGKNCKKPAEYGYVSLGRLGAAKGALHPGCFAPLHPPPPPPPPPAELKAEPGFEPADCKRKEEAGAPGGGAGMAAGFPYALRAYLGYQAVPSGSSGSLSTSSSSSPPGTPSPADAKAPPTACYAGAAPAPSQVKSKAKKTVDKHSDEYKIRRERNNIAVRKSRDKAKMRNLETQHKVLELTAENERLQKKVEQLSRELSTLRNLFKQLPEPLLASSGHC

In the case of `CC(C)c1ccc2ncccc2c1`, the compound was called inactive in test [1], in [2], in test [3], in [5], in test [6] and in [7]. Moreover, the compound was called inactive in test [8], in test [9], in test [10], in [11], in test [12] and in [13]. Also, the result in test [14], in test [15], in test [16], in [17], in test [18] and in test [19] was inactive. Also, in test [20], the result was inactive. Besides, in test [4], the concentration at half-maximal activity (AC50) is 53.5 µM (active).

As to `O=S(=O)(O)c1ccc(Nc2nc(Nc3ccc(C=Cc4ccc(Nc5nc(Nc6ccc(S(=O)(=O)O)cc6)nc(N(CCO)CCO)n5)cc4S(=O)(=O)O)c(S(=O)(=O)O)c3)nc(N(CCO)CCO)n2)cc1`, the result in test [1], in [2], in test [3], in test [4], in test [5] and in test [6] was inactive. Moreover, the outcome in test [7], in test [8], in [9], in test [10], in [11] and in test [12] was inactive. Further, the call in test [13], in [14], in [15], in test [16], in test [18] and in test [19] was inactive. Moreover, in test [20], the compound was classed as inactive.

In the case of `CC(C)=CCCC(C)=CC#N`, the compound was classed as inactive in test [1], in [2], in test [3], in test [4], in test [5] and in test [6]. Besides, the result in test [7], in [8], in test [9], in [10], in [11] and in test [12] was inactive. The result in test [13], in test [14], in [15], in [17], in test [18] and in [20] was inactive.

As to `CCOC(=O)OC(=O)OCC`, the outcome in [1], in test [2], in test [3], in test [4], in test [5] and in [6] was inactive. In addition, the outcome in [7], in test [8], in [9], in [10], in test [11] and in test [12] was inactive. Also, the outcome in [13], in [14], in test [15], in [16], in [18] and in [19] was inactive. The call in test [20] was inactive.
